EP2 antag = blocks the human prostaglandin E2 receptor EP2. inhibition, % at 25 µM. AID 1422. C6 glioma cells expressing human EP2, cAMP TR-FRET; cells stimulated with saturating PGE2. 260,000 compounds, 0.52% hits. P43116;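 active means percent inhibition above 40 after rounding to a whole number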;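 further: rat C6 glioma host cells with rolipram phosphodiesterase inhibitor present; the protocol text gives 20 µM as final concentration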
Target sequence (P43116 whole entry, looked up): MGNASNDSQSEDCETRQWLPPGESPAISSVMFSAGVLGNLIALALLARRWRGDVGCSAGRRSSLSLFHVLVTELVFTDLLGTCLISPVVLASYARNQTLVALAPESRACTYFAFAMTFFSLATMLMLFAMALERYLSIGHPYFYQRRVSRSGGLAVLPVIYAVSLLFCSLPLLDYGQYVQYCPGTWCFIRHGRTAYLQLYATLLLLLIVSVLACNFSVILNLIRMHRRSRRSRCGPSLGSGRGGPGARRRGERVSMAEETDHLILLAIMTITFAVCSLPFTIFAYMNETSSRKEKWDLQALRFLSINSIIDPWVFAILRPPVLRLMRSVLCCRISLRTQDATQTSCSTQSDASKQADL
Furin inh = inhibitors of human furin | purified furin, fluorogenic substrate cleavage | inhibition, % at 20 µM or 30 µM | 220,000 compounds, 0.061% hits | AID 463115; in the data active means inhibition above about 25%
EP2 modulator = modulators of human EP2 prostaglandin E2 receptor. EP2-expressing cells, cAMP HTRF FRET, PGE2 co-stimulation. P43116. induction, % at 25 µM. AID 940. 260,000 compounds, 0.83% hits;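 active means compounds whose cAMP rise, as percent of the full-agonist control response, exceeds 60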;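 further: rat C6 glioma line stably carrying human EP2 under a CMV promoter; the protocol text gives 20 µM as final concentration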
HSV replic up = HSV replication enhancement; 220,000 compounds, 0.005% hits; AID 1956; HSV replication augmentation in cells, fold increase; maximum fold increase; in the data active means maximum fold increase above about 1.5; inconclusive means no clear call, values can overlap the other calls; tested in PC3 cells
Pf gametocyte = kills late stage P. falciparum gametocytes; P. falciparum stage V gametocytes, ATP luminescence, 24 h; inhibition, % at 10.9 µM; 150,000 compounds, 0.065% hits; AID 743093;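 active means inhibition above the mean plus 3 SD of compounds within the control limits, set per campaign, cut at about 38% in these data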
Of the large screens only hits and unclear results are named; the others gave an inactive call; ! = not confirmed by another sample. In the library only some 1.4% were active in any assay of this set; here they are far more common.

Cc1ccc(/C=C2\SC(=S)N(CCC(=O)NNS(=O)(=O)c3ccccc3)C2=O)cc1	EP2 modulator 65 (no result: Pf gametocyte)
Cc1ccccc1OC1C(=O)N(C2CCCC2)C1c1ccc2c(c1)OCO2 (centres undefined)	EP2 modulator 61 (no result: Furin inh, HSV replic up, Pf gametocyte)
c1ccc(-c2csc3ncnc(N4CCOCC4)c23)cc1	none
Cc1cc(C)c2c(N)c(C(=O)NC3CCCC3)sc2n1	none
Oc1ccccc1C=NCCCCCCN=Cc1ccccc1O	EP2 modulator 62
C[N@@+]1(CC[N@+]2(C)CCC[C@@H]2c2cccnc2)CCC[C@@H]1c1cccnc1	EP2 antag 47 (no result: Furin inh, HSV replic up, Pf gametocyte)
Cc1nc(=S)c2ccccc2[nH]1	none (no result: Pf gametocyte)
CCNC(=S)N(Cc1ccccc1)Cc1cc2cc(C)c(C)cc2[nH]c1=O	none (no result: Furin inh, HSV replic up, Pf gametocyte)
COC(=O)c1sc(S(=O)(=O)N2CCC(C(=O)O)CC2)c(C(=O)OC)c1C	none
COc1cccc(C(=O)COc2ccccc2-c2ccccc2)c1	EP2 modulator 61
CCOc1ccc(C(C)=O)cc1N1C(=O)C2C3C=CC(C3=C(C)C)C2C1=O (centres undefined)	none (no result: Pf gametocyte)
Cc1nc(-n2nnc3ccccc32)c2c3c(sc2n1)CCCC3	EP2 modulator 61
COc1ccc(S(=O)(=O)Nc2cc(C(C)C)c(O)cc2C)cc1	Furin inh 30 (no result: Pf gametocyte)
COc1ccccc1NC(=O)Nc1nnc(-c2ccco2)s1	none (no result: EP2 antag, HSV replic up, Pf gametocyte)
COc1ccc(-n2nnnc2SCC(=O)N(C2CCCCC2)C2CCCCC2)cc1OC	EP2 modulator 69 (no result: Furin inh, HSV replic up, Pf gametocyte)
O=C(Nc1ccc2nn(-c3ccccc3)nc2c1)c1cccnc1	EP2 antag 40
COC(=O)C1=CN(Cc2ccc(OC)cc2)C=C(C(=O)OC)C1c1ccsc1	EP2 modulator 61.3
CCOC(=O)c1cc(C)sc1/N=C/C1C(=O)CC(C)(C)CC1=O	Furin inh 26
COc1ccc(OCC(=O)Nc2ccc(S(=O)(=O)N3CCOCC3)cc2)cc1	none (no result: Pf gametocyte)
Cn1ccnc1Sc1nc(Nc2cccc(Cl)c2)nc(N2CCOCC2)n1	EP2 modulator 61
COCC(=O)Nc1sc2c(c1C(=O)OC)CCCC2	none
Cc1nc2ccccc2nc1-c1ccc(N=[N+]([O-])c2ccc(-c3nc4ccccc4nc3C)cc2)cc1	EP2 antag 54 (no result: Furin inh, HSV replic up, Pf gametocyte)
Cc1cc(OCc2ccccc2)ccc1/C(O)=C1/C(=O)C(=O)N(Cc2cccnc2)C1c1ccncc1 (centres undefined)	EP2 modulator 64
O=C(O)c1cccc(N2C(=O)c3ccc4c5c(ccc(c35)C2=O)C(=O)N(c2cccc(C(=O)O)c2)C4=O)c1	none
N/C(=N\OC(=O)c1cccs1)C1(c2ccc(Cl)cc2Cl)CC1	EP2 antag 54
CCN(CC)C(=O)CSc1nc(-c2ccccc2)ccc1C#N	none (no result: Pf gametocyte)
C[C@@]12CC[C@@H]3[C@H](CCC4=CC(=O)CC[C@]43C)[C@H]1CC[C@H]2C(=O)Cn1cnc2c(=S)nc[nH]c21	EP2 antag 41 (no result: Furin inh, HSV replic up, Pf gametocyte)
COc1ccc(-c2nc3ccccc3nc2-c2ccc(OC)cc2)cc1	none (no result: EP2 antag, Furin inh, EP2 modulator, HSV replic up)
Cc1ccc(NC(=O)c2cccs2)cc1NC(=O)c1cc2c(C)nn(-c3ccccc3)c2s1	EP2 modulator 70 (no result: Furin inh, HSV replic up, Pf gametocyte)
COC(=O)c1cc(OC)c(OC)cc1NC(=O)CCC1CCCC1	none
CC(C)NS(=O)(=O)c1ccc(OCC(=O)NCc2ccc3c(c2)OCO3)cc1	none (no result: Furin inh, HSV replic up, Pf gametocyte)
Nc1nc(N)c(-c2cccc(C(F)(F)F)c2)c(Cc2cccc(C(F)(F)F)c2)n1	EP2 antag 62 (no result: Furin inh, HSV replic up, Pf gametocyte)
O=C(CNCC1CCCO1)Nc1ccc(N2CCCCCC2)cc1 (centres undefined)	none
N#C/C(=C\c1ccc(N2CCOCC2)o1)c1nc2ccccc2[nH]1	EP2 antag 42, HSV replic up inconclusive
CCc1nc2ccccc2nc1N1CCN(S(=O)(=O)c2ccc(Cl)cc2)CC1	none
COc1cccc2[nH]c3c(N4CCc5ccccc5C4)ncnc3c12	none (no result: Pf gametocyte)
O=C(N=c1ccn(-c2nc3ccccc3nc2NS(=O)(=O)c2ccccc2)cc1)c1cccs1	EP2 antag 49
COc1ccc(C(=O)CSc2nnc3c4ccccc4n(C)c3n2)cc1	none (no result: Furin inh, HSV replic up, Pf gametocyte)
C/C(=N/NC(=O)c1cccs1)c1c(C)[nH]n(-c2nc3ccccc3s2)c1=O	HSV replic up inconclusive, Pf gametocyte 56
c1cc2c3c(cccc3c1)NC1(CCCCCC1)N2	none (no result: Pf gametocyte)
Cc1cccc(S(=O)(=O)Nc2cccc3c2C(=O)c2ccccc2-3)c1	HSV replic up 4.08 (no result: Pf gametocyte)
CCN(CC)CC[n+]1ccc2c(C)c3[nH]c4ccccc4c3c(C)c2c1	EP2 antag 58.2 (no result: Furin inh, HSV replic up, Pf gametocyte)
Cc1cc(C)c2c(=O)n(CC(=O)Nc3cccc(Cl)c3C)sc2n1	EP2 antag 44.2
Cc1nn(C)cc1CN(C)C(=O)c1cc2nc(-c3ccco3)cc(C(F)(F)F)n2n1	none (no result: Pf gametocyte)
c1ccc(-c2nc(N3CCCCC3)nc3ccccc23)cc1	none (no result: Pf gametocyte)
O=C(O)CCCn1cc(NC(=O)c2cc(F)c(F)cc2Cl)cn1	EP2 modulator 61
CCN(CC)CCNc1ncnc2c1[nH]c1ccc(OC)cc12	none (no result: Pf gametocyte)
CNC(=O)COc1ccc(S(=O)(=O)N2CCCC2)cc1	none (no result: Furin inh, HSV replic up)
Cc1occc1C(=O)NNC(=O)Nc1ccc(F)cc1F	none
Cc1ccc(C)n1-c1ccc(N2CCOCC2)cc1	none
Cc1ccc(C)c2nc(SCC(=O)Nc3nccs3)c(C#N)cc12	EP2 modulator 70 (no result: Furin inh, HSV replic up, Pf gametocyte)
Cn1c(COc2ccccc2)nnc1SCC(=O)N(C1CCCCC1)C1CCCCC1	EP2 modulator 74 (no result: Furin inh, HSV replic up, Pf gametocyte)
CCC(C)C(=O)Nc1ccc([N+](=O)[O-])cc1OC (centres undefined)	none
COc1nc(C)nc(C)c1Oc1ccc(Cl)cc1Cl	EP2 modulator 65
CCN(CC)S(=O)(=O)c1cccc(C(=O)Oc2cccnc2)c1	none
COc1cccc2sc(Nc3nc(-c4ccncc4)cs3)nc12	Pf gametocyte 50
O=C(CSc1nnc(-c2ccncc2)n1C1CCCCC1)NC1CCCC1	none (no result: Furin inh, HSV replic up, Pf gametocyte)
CC(C1CCN(Cc2cn(C)nc2-c2cccc(Cl)c2)CC1)N1CCOCC1 (centres undefined)	none
CC1CC(C)(C)N2C(=O)C3(Nc4ccccc4S3)c3cccc1c32 (centres undefined)	none (no result: Pf gametocyte)
O=C(Nc1nc(-c2ccccc2)c(C(=O)c2ccccc2)s1)c1ccc(S(=O)(=O)N2CCCCC2)cc1	none
CC(C)(C)OC(=O)C1C(=O)CC(C)(O)C(C(=O)OC(C)(C)C)C1c1ccco1 (centres undefined)	none (no result: Pf gametocyte)
CCC(=O)Nc1nc2c(Cl)c(Cl)ccc2s1	EP2 antag 67 (no result: Furin inh, HSV replic up, Pf gametocyte)
O=C(NC1CCCC1)c1ccccc1OCc1ccccc1	EP2 modulator 62 (no result: Pf gametocyte)
C/C(CCc1oc2ccc(Br)cc2c1-c1ccc(C)o1)=N/O	EP2 modulator 63
CCOc1ccccc1CN1C(=O)C2(OCCO2)c2ccccc21	none (no result: EP2 antag, Furin inh, EP2 modulator, HSV replic up)
O=C(O)CCCCCCC1C(=O)NC(=O)N1CCC(O)C1CCCCC1 (centres undefined)	EP2 modulator 106.2 (no result: Pf gametocyte)
COc1cc(CC(=O)Nc2cccc(C(F)(F)F)c2)cc(OC)c1OC	none
CNS(=O)(=O)c1ccc(NC(=O)c2nc3nc(C)cc(C(F)F)n3n2)cc1	none (no result: Pf gametocyte)
C/C(=N\NC(=O)c1ccco1)c1ccc(NC(=O)c2ccccc2)cc1	none (no result: Pf gametocyte)
c1csc(-c2nc3ccccn3c2NC2CCCCC2)c1	EP2 modulator 61
O=C(O)c1c2c(c(O)c3c1CN(C1CCCCC1)CO3)OCN(C1CCCCC1)C2	EP2 antag 61 (no result: Furin inh, HSV replic up, Pf gametocyte)

Bioassay records (PubChem)
